Molecules are shown by their SMILES. About 83,000 compounds went through this panel and 20% of them were active in at least one assay; those are over-represented in the sample as a whole.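 The endpoint reported here, percent growth, reads 100 for growth as untreated, 0 for no net growth and -100 for all cells dead.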 Active and inactive are the calls of the source. The calls were made as follows: active = growth percent below 10; inactive = the rest.

For the experiment, the system named is LOX IMVI melanoma. Description: NCI-60 one-dose screen, 48 h (100 = growth as untreated, 0 = no growth, -100 = all killed). The note with it: 10 µM.
As for `CCN(CC)c1ccnc(CNCCSC(c2ccccc2)(c2ccccc2)c2ccc(C)cc2)c1`, the growth was -99.6% (active).

On to `COc1ccc(C2CC(c3ccc(S(=O)(=O)NCCNc4nc(Nc5ccc(F)cc5)nc(N(C)C)n4)cc3)=Nc3c(N)nc(N)nc3N2)cc1` (stereo not drawn), for which the growth was 65.1% (inactive).

In the case of `O=C(Cn1nc(-c2ccccc2)ccc1=O)N/N=C/c1ccc(N2CCOCC2)cc1`, the growth was 102% (inactive).

For the compound `CC1(C)CC[C@]2(C(=O)O)CC[C@]3(C)C(=CCC4[C@@]5(C)C[C@@H](O)[C@@H]6OC(c7cccc(Br)c7)OC[C@@]6(C)C5CC[C@]43C)C2C1` (stereo partly drawn), the growth was 16.5% (inactive).

Take `CCCSc1nc(NCCc2c[nH]c3ccccc23)c(C#N)c(-c2ccc(OC)cc2)n1`: the growth was 37.1% (inactive).

As to `N/C(=N\c1nc2ccccc2s1)NC(=O)Nc1ccccc1Br`, the growth is -75.7% (active).

For `COC(=O)/C=C/c1cccc2c1C(=O)NC(C)(c1cc3ccccc3oc1=O)N2` (stereo not drawn), the growth was 38.9% (inactive).

For `Brc1ccc(-c2n(Cc3ccc4ccccc4c3)c(-c3ccccc3)c(-c3ccccc3)[n+]2Cc2ccc3ccccc3c2)cc1`, the growth is -92.6% (active).

Regarding `CN(C)c1ccnc(CNCCSC2(c3ccc(C(F)(F)F)cc3)c3ccccc3C=Cc3ccccc32)c1`, the growth is -92% (active).

As to `CN(C)c1nc(NCCNS(=O)(=O)c2ccc(C3=Nc4c(N)nc(N)nc4NC(c4ccc(C(F)(F)F)cc4)C3)cc2)nc(Nc2ccc(F)cc2)n1` (stereo not drawn), the growth is -78.2% (active).

For `O=C(NN1C(=O)/C(=C/C=C/c2ccc([N+](=O)[O-])o2)SC1=S)c1ccc(Cl)cc1`, the growth was -97.3% (active).

Take `C#CCOc1cc(N(CC)CC)ccc1C(C(=O)NC(C)(C)C)N(C(=O)C1CCc2cc(F)ccc2O1)c1ccc(Br)cc1` (stereo not drawn): the growth was 35.9% (inactive).

`COc1ccc(N2N=C(c3ccc4c(c3)OCO4)CC2c2cccc(NC(=O)CCNS(=O)(=O)c3ccc(Cl)cc3)c2)cc1` (stereo not drawn): the growth was 23.3% (inactive).

The record behind these values is PubChem BioAssay (NCI).
